WRN helicase inh: WRN helicase (human) inhibition; AID 651768; Q14191; Potency, µM (highest dose often 114 µM), inactives show top-dose activity change, negative = inhibition, usual class: inhibitors; 0.46% of 360,000 active; WRN helicase unwinding, fluorescent forked duplex, kinetic; further: nearly all actives have a fitted effect of over 55% in size
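Screening of the MLSMR collection measured strand separation of a quenched forked DNA duplex (100 nM) by 20 nM WRN with 2 mM ATP, all final. Compounds were preincubated with enzyme 15 min at room temperature.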
L3MBTL1 block: inhibitors of human L3MBTL1; Q9Y468; AID 485360; AlphaScreen L3MBTL1–H3K9me1 peptide binding; 0.66% of 230,000 active; Potency, µM (highest dose often 57.1 µM), for the others: at the highest dose activity, negative = inhibition, hits mostly inhibitors; further: nearly all actives have a fitted effect of over 60% in size
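Displacement of a biotinylated histone H3(1-15) peptide monomethylated at Lys9 (75 nM) from L3MBTL1 (50 nM) was measured by AlphaScreen after a 30 min room-temperature compound incubation; cefsulodin titration served as intraplate control.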
BLM helicase inh: inhibitors of human Bloom syndrome helicase BLM | 0.2% of 350,000 active | AID 2528 | P54132 | recombinant BLM DNA unwinding, fluorescence dequenching | Potency, µM (doses to about 56.1 µM), inactives show top-dose activity change, negative = inhibition, usual class: inhibitors;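 further: plate controls were vehicle for no effect and no enzyme for full effect; nearly all actives have a fitted effect of over 35% in size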
FEN1 inhibitor: blocks human flap endonuclease 1; 0.35% of 390,000 active; Potency, µM (top dose mostly 114 µM), inactives show at the top dose activity change, negative = inhibition, most hits filed as inhibitors; Recombinant FEN1 flap cleavage, fluorescence, 15 min; AID 588795; P39748; further: nearly all actives have a fitted effect of over 65% in size
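Read-out was taken twice, immediately and after 15 min, following addition of 50 nM substrate to 10 nM FEN1 that had sat with test compound for 15 min at room temperature. Curves came from a four-parameter Hill model.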
APE1 inh: APE1 (human) endonuclease inhibition; P27695; recombinant APE1, TAMRA/BHQ-2 abasic DNA cleavage fluorescence; Potency, µM (series often up to 65.8 µM), inactives show at the highest dose activity change, negative = inhibition, usual class: inhibitors; 0.35% of 350,000 active; AID 2517;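 further: plate controls were vehicle for no effect and reference inhibitor for full effect; nearly all actives have a fitted effect of over 55% in size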
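Measures dequenching upon AP-site incision of a 5'-TAMRA/3'-BHQ-2 THF-containing duplex, 50 nM; human APE1 0.75 nM after 15 min room-temperature exposure to compound; kinetic three-point read at one-minute spacing.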
RECQ1 inh: RECQ1 (human) helicase inhibition | P46063 | RECQ1 DNA unwinding, red fluorescence kinetic read | Potency, µM (titrated, usually from 57.3 µM), for the others: at the highest dose activity, negative = inhibition, actives largely listed as inhibitors | 0.54% of 240,000 active | AID 2549;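 further: plate controls were vehicle for no effect and no enzyme for full effect; nearly all actives have a fitted effect of over 30% in size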
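50 nM RECQ1T1 preincubated 15 min with compound in Tris pH 8.0 buffer with MgCl2, DTT, Tween-20 and 2.5 ug/ml poly(dI-dC); started with 200 nM TAMRA/BHQ-2 forked duplex and 2 mM ATP. Unwinding read as fluorescence (525/598 nm), two reads 2 h apart.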
The depositor's hits bear a star; i = inactive; ? = inconclusive; . = no result given; [ ] = remark or other dose. This is a sample that favours compounds with a hit; in the whole collection about 1% have one here. The call rests on the fitted dose curve; in most records, active means well fitted curve in the direction sought with a large enough effect; inconclusive means small, poorly fitted or top-dose-only effect, or another doubt; inactive means no such curve, though single readings can be large; an effect the other way counts as inactive or inconclusive. Unless noted, on the % scale 0 is the no-effect control and ±100 the full control effect; potency means the concentration at half of the fitted maximal effect.

SMILES	WRN helicase inh	L3MBTL1 block	BLM helicase inh	FEN1 inhibitor	APE1 inh	RECQ1 inh
O=C(c1cccc(NS(=O)(=O)c2cccc(C(F)(F)F)c2)c1)N1CCOCC1	-32%	.	-7%	-3%	17%	.
CC(C)CCOc1ccc(Cn2c(=O)sc3ccccc32)cc1	.	.	-6%	5%	.	.
CC1(C)c2ccccc2N2CC(=O)NC21/C=C/c1ccco1 (stereo not given)	-8%	-22%	4%	-6%	-7%	-22%
COC(=O)c1ccc2c(c1)C(C)(C)C(/C=C/c1ccccc1O)=[N+]2C	56µM*	-21%	6%	50µM*	?	-15%
O=C(O)c1cc(-c2ccc(/C=c3\sc4nc5ccc(Br)cc5n4c3=O)o2)ccc1Cl	.	28µM*	-27%	.	2.7µM*	.
CCOc1ccc(C(=O)Nc2cc(-c3nc4ccccc4[nH]3)ccc2C)cc1[N+](=O)[O-]	-11%	-6%	-11%	-12%	5%	-19%
O=C(c1cc(-c2cccc(Cl)c2)on1)N1CCCCCC1	-34%	.	-5%	0%	24%	.
c1ccc(-c2ccc(-c3ccccn3)nn2)nc1	.	3.5µM*	-9%	.	15%	0%
CC(C)(C)c1ccc(C(=O)Nc2nc3nc(-c4ccccc4)cc(=O)n3[nH]2)cc1	.	.	-4%	2%	.	.
COc1cccc(CNC(=O)Cc2c(C(=O)O)c(C)cn2C)c1	.	.	-3%	-7%	.	.
OC(c1ccc(Cl)c(Cl)c1)c1ncc(-c2ccccc2C(F)(F)F)[nH]1 (stereo not given)	3%[57.1 µM]	.	.	.	.	.
Clc1ccc(C(c2cccs2)N2CCNCC2)cc1 (stereo not given)	-2%	.	.	.	.	.
CC(=O)Nc1cccc(NC(=O)CSc2nnc(NC(=O)c3ccco3)s2)c1	-36%	.	-3%	-7%	21%	.
Cn1c2cc(B(O)O)sc2c2cnn(Cc3c(F)cccc3F)c(=O)c21	.	-6%	.	.	21µM*	.
CN1/C(=C\C=N\O)C(C)(C)c2ccccc21	-6%	-4%	-3%	18%	3%	-4%
N#C/C(=C\c1ccc(O)c(O)c1)C(=O)OCCc1cccs1	.	.	-30%	.	-9%	28µM*
CCOC(=O)c1c(-c2ccccc2)oc2ccc(N(C(C)=O)S(=O)(=O)c3cc(C)ccc3C)cc12	.	.	-8%	-21%	.	.
COc1ccc(OC)c(/C=C/c2ccc3ccccc3[n+]2C)c1	.	.	.	45µM*	.	.
Cc1ccc(/C=N/n2c(-c3ccccn3)n[nH]c2=S)o1	-7%	?	-1%	-20%	3%	-9%
O=C(CSc1nnc(-c2cccc(S(=O)(=O)N3CCCC3)c2)n1-c1ccccc1)Nc1ccc(Cl)cc1	.	.	.	.	-3%	.
CCCCCn1c(N)c(-c2nc3ccccc3o2)c2c([N+](=O)[O-])nn(C)c(=O)c21	-31%	-18%	16µM*	-1%	7%	-1%
CC(=O)c1cccc(NC(=O)C(C)OC(=O)c2ccc(S(C)(=O)=O)c([N+](=O)[O-])c2)c1 (stereo not given)	.	.	.	-22%	.	.
Nc1c(N=Nc2ccc(-c3ccc(N=Nc4cc(S(=O)(=O)O)c5ccccc5c4N)cc3)cc2)cc(S(=O)(=O)O)c2ccccc12	.	.	4µM*	.	32µM*	10µM*
CN1CCC(N2CCN(C3CN(Cc4ccc(F)cc4)S(=O)(=O)C3)CC2)CC1 (stereo not given)	-4%	.	.	.	.	.
O=C(O)Cc1ccc(NC(=O)c2ccc3c(c2)C(=O)N(Cc2ccco2)C3=O)cc1	40µM*	.	-11%	-26%	-3%	.
SMILES	WRN helicase inh	L3MBTL1 block	BLM helicase inh	FEN1 inhibitor	APE1 inh	RECQ1 inh
Cc1ccc(C(C[N+](=O)[O-])Sc2ccc(N)cc2)cc1 (stereo not given)	45µM*	-16%	-4%	0%	-5%	-5%
Cc1ccc(NC(=O)C(c2ccccc2)N2CCN(CC(=O)N3CCOCC3)CC2)cc1Cl (stereo not given)	-12%	-1%	.	-1%	11µM*	.
CC(C)(C)n1ncc2c(=O)n(Cc3c(F)ccc(F)c3Cl)cnc21	.	.	.	-7%	-3%	.
Cc1nnc(N2CCCC(C(=O)NCCc3ccccc3)C2)c2nn(-c3ccccc3)c(C)c12 (stereo not given)	.	.	5%	-3%	.	.
COc1ccc(OC)c(C2/C(=C(/O)c3ccccc3)C(=O)C(=O)N2Cc2ccco2)c1 (stereo not given)	-1%[57.1 µM]	4%	4%	45µM*	4%	-2%
O=C(Nc1ccc(F)cc1)C(c1ccccc1)N1CCN(CC(=O)N2CCOCC2)CC1 (stereo not given)	-3%	-3%	.	15%	16%	.
CCn1c(=S)[nH]c2c(=O)n(C)c(=O)n(C)c21	50µM*	.	.	2%	.	.
COc1cc(OC)c(/C=C/c2cc(/C=C/c3c(OC)cc(OC)cc3OC)[n+](C)c3ccccc23)c(OC)c1	.	.	.	14µM*	.	.
O=[N+]([O-])c1ccc(Nc2nc(NC3CCCCC3)nc(N3CCCC3)n2)cc1	3%	.	28µM*	-6%	0%	-8%
COc1c(O)c(O)cc2c1oc1c3ccccc3oc(=O)c21	.	.	14µM*	.	28µM*	11µM*
O=C(Nc1cccc(N2C(=O)C=CC2=O)c1)c1cccs1	.	28µM*	.	.	-11%	.
O=C1CC(=O)N(C2CCCCC2)C(=O)N1c1ccccc1S(=O)(=O)Oc1ccccc1	-13%	.	.	.	.	.
Oc1ccc(CNc2cccc(C(F)(F)F)c2)c2cccnc12	.	13µM*	.	.	11%	.
Cc1ccc(-n2c(O)c(C=Nc3cc(C)on3)c3ccccc3c2=O)c(C)c1	50µM*	11%	-9%	-18%	-5%	-9%
Cc1nn(S(=O)(=O)c2ccc(C(C)C)cc2)c(C)c1S(=O)(=O)N1CCCCC1	.	.	3%	-1%	.	.
COc1cccc(/C(O)=C/c2nc3ccc(C(=O)NCCc4cccc(C)c4)cc3[nH]c2=O)c1	71µM*	-9%	-1%	-1%	-3%	3%
COc1cc2nc(CCNCc3ccccc3)nc(NC3CCN(C)CC3)c2cc1OC	.	.	.	45µM*	.	.
CCn1c(C)cc(/C=C2\NC(=O)N(CC(=O)Nc3cccc(C)c3)C2=O)c1C	-5%	-7%	-6%	-8%	-12%	-23%
